From PubChem BioAssay (EPA / NIEHS)
Active and inactive are the calls of the source. The calls were made as follows: active = hit-call score of the fitted dose curve at least 0.9, where 1 is the maximum; inactive = score below 0.9.

Assays:
[1] = ATG_CRE_CIS: Attagene CIS-FACTORIAL HepG2 Assay for human cAMP Responsive Element (CRE) binding protein 3 (AID 2282926); details: HepG2 CRE cis-reporter, Attagene multiplexed mRNA; actives raise or lower the signal
In short: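 Transfected HepG2 were treated for 24 hours, then RNA was extracted and reporter cDNA amplified with sequence-specific primers. Labelled fragments were separated by capillary electrophoresis, and the CRE signal was fitted bidirectionally with DMSO as baseline.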

[2] = ATG_CMV_CIS: Attagene CIS-FACTORIAL HepG2 Assay for human CMV (Internal Marker) (AID 2282928); details: HepG2 CMV promoter reporter, transcription factor profiling; actives raise or lower the signal;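 also: endpoint acts as a background internal control marker rather than a target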
In short: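 Endogenous transcription factor activity read in HepG2 via transfected cis-promoter reporter units. After 24 h dosing, reporter mRNA measured by RT-PCR/capillary electrophoresis; gain or loss of signal fit relative to DMSO.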

[3] = ATG_DR4_LXR_CIS: Attagene CIS-FACTORIAL HepG2 Assay for human Liver X Receptor (LXR), DR4 submotif (AID 2282929); details: HepG2 Attagene DR4 cis-reporter, mRNA transcription; actives raise or lower the signal
In short: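 The endpoint is DR4-element-driven reporter transcripts after 24 h chemical exposure of transfected HepG2 cells. These were measured via RT-PCR and capillary electrophoresis, and gain or loss of signal was fitted relative to DMSO controls.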

[4] = target: Aryl hydrocarbon receptor (Homo sapiens) (UniProt P35869); test: ATG_Ahr_CIS: Attagene CIS-FACTORIAL HepG2 Assay for human Aryl Hydrocarbon Receptor (Ahr) (AID 2282930); details: HepG2 AhR cis-factorial reporter transcription; actives raise or lower the signal
Chain of Aryl hydrocarbon receptor (Homo sapiens) (P35869 whole entry, looked up): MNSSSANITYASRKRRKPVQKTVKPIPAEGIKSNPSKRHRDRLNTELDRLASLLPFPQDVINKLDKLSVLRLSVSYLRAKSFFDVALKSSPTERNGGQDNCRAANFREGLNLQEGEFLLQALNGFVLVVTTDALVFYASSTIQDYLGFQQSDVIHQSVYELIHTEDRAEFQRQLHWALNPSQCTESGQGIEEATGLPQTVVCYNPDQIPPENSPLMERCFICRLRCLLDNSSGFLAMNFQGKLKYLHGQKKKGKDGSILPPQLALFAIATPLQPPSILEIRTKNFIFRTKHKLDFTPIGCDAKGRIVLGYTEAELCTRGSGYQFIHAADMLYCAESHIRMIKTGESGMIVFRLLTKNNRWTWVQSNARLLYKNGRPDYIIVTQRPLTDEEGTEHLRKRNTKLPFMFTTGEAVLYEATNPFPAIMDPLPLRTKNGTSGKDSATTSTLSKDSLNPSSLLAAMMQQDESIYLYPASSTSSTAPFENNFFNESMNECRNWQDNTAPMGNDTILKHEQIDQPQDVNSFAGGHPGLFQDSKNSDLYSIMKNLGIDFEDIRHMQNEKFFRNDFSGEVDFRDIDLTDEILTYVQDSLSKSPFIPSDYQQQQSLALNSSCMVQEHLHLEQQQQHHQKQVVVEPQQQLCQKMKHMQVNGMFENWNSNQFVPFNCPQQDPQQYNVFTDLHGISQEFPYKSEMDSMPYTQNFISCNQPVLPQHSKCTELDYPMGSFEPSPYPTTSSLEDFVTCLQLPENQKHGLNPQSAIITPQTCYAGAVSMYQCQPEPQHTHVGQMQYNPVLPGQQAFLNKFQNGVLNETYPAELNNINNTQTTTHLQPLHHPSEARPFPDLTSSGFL
In short: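 Endogenous factor activity is tracked through cis-promoter reporter units transfected into HepG2 cells. Transcript levels at 24 h are read by fluorescent RT-PCR and capillary electrophoresis, with activity in either direction scored relative to DMSO.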

[5] = ATG_AP_1_CIS: Attagene CIS-FACTORIAL HepG2 Assay for human Activator Protein 1 (AP-1) (AID 2282931); details: HepG2 Attagene cis-factorial AP-1 reporter mRNA; actives raise or lower the signal
In short: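 Readout is reporter transcript level from endogenous transcription factor activity, quantified by RT-PCR with fluorescent primer extension and capillary electrophoresis. Transiently transfected HepG2 cells, 24 h exposure. Curves fitted both directions versus DMSO.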

[6] = ATG_AP_2_CIS: Attagene CIS-FACTORIAL HepG2 Assay for human Activator Protein 2 (AP-2) (AID 2282932); details: HepG2 AP-2 cis-reporter, Attagene transcription factor profiling; actives raise or lower the signal
In short: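 HepG2 cells transiently transfected with cis-element reporter units and exposed for 24 h. Reporter mRNA measured by RT-PCR, FAM labelling, HpaI digestion and capillary electrophoresis. Changes in either direction fitted relative to DMSO.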

[7] = ATG_BRE_CIS: Attagene CIS-FACTORIAL HepG2 Assay for human Bone Morphogenetic Protein (BMP) Response Element (BRE) (AID 2282933); details: HepG2 BMP response element reporter, Attagene transcription factor profiling; actives raise or lower the signal
In short: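 Transient MRTU transfection of human HepG2 liver cells; 24 h compound treatment; total RNA isolated, reverse-transcribed, PCR-amplified, 6-FAM labelled, HpaI-cut, capillary electrophoresis. DMSO = negative control/baseline, bidirectional fit.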

Measured: outcome

CCCc1ccc(N)cc1
inactive: all assays above
